Compound activity as filed in PubChem BioAssay.
DT40 TDP1 CPT: growth inhibition of DT40 Tdp1-/-;hTDP1 cells with camptothecin (screen for TDP1 inhibitors); hit rate 12% among 420,000; Potency, µM (highest dose often 46.2 µM), inactives show top-dose activity change, negative = growth inhibition, usual class: inhibitors; chicken DT40 Tdp1-/-;hTDP1 cells + 20 nM CPT, ATP luminescence, 48 h; further: potency means the concentration at half of the fitted maximal effect; nearly all actives have a fitted effect of over 55% in size
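Cell growth measured by CellTiter-Glo luminescence after a minimum 48 h, 37 C compound exposure with 20 nM CPT in Tdp1-knockout DT40 cells stably expressing hTDP1, seeded 400/well; qHTS titration format.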
IL1B secr inh: inhibitors of inflammasome signaling (IL-1 beta secretion); THP-1 LPS/ATP IL-1B secretion, AlphaLISA, 16 h; stronger effect = lower value; activity change, % at 57.5 µM; hit rate 4.7% among 360,000; AID 743279; in the data active means activity change below about -50%; inconclusive means mostly about -30% to -49%
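THP-1 cells pretreated 1 hr with compounds (up to 57.5 uM final), then stimulated with LPS (250 ng/mL final) plus ATP (1.25 mM final); secreted IL-1B measured by AlphaLISA after 16 hr, decreased signal indicating inhibition.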
HT1080-NT tox: kills 2HG-producing HT-1080-NT fibrosarcoma cells | HT-1080-NT fibrosarcoma viability, CellTiter-Glo ATP luminescence, 48 h | Potency, µM (titrated, usually from 46.1 µM), for inactives: at the highest dose activity, negative = less viability, actives largely listed as cytotoxic | hit rate 1.6% among 360,000 | AID 686970;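 further: NT is the 2HG producing partner of a matched IDH1 knockdown line; potency means the concentration at half of the fitted maximal effect; 0% = DMSO-treated cells and -100% = media-only wells without cells; nearly all actives have a fitted effect of over 55% in size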
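Read-out is CellTiter-Glo luminescence after 10 minutes at room temperature, following 48 hours' compound treatment of HT-1080-NT cells (750 cells/well, RPMI, 5% FBS, 37 degrees C).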
12-LOX inh: inhibitors of human 12S-lipoxygenase ALOX12; purified 12hLO, xylenol orange hydroperoxide absorbance; Potency, µM (highest dose often 108 µM), for the others: at the highest dose activity change, negative = inhibition, most hits filed as inhibitors; hit rate 1.1% among 580,000; AID 1671190; further: potency means the concentration at half of the fitted maximal effect
Target sequence (P18054 whole entry, looked up): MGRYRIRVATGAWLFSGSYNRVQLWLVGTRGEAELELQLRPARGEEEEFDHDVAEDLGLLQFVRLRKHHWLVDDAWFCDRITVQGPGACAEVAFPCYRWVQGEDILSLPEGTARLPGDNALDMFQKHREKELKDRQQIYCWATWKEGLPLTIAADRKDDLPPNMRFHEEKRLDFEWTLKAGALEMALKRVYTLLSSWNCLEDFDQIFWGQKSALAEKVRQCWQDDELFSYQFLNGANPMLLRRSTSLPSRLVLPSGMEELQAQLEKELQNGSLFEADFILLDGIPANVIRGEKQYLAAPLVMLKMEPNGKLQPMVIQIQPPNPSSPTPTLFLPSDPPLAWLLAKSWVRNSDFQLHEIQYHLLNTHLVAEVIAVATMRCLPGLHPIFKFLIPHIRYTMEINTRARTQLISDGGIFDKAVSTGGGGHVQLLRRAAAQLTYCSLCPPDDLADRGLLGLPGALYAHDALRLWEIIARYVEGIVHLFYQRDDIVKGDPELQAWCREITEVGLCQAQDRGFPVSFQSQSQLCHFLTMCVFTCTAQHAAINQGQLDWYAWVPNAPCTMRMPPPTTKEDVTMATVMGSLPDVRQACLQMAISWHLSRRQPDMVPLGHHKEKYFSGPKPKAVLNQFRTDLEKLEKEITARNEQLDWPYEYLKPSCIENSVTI
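Purified human 12hLO (150 nM final) in 25 mM Hepes, 0.01% Triton X-100, pH 7.0 was preincubated 15 min at room temperature with compound. Then 40 uM arachidonic acid was added, 30 min. Hydroperoxide was read by Fe-XO absorbance ratio 573/405 nm.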
TDP1 cell noCPT: qHTS for Inhibitors of human tyrosyl-DNA phosphodiesterase 1 (TDP1): qHTS in cells in absence of CPT; AID 686978, 2013; DT40 Tdp1-/- hTDP1 cells, no CPT, ATP luminescence, 48 h; Potency, µM (series often up to 46.2 µM), without a hit: at the top dose activity change, negative = growth inhibition, most hits filed as inhibitors; hit rate 15% among 420,000; further: potency means the concentration at half of the fitted maximal effect; nearly all actives have a fitted effect of over 55% in size
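Cells were dispensed at 400 per well, compounds added by pin tool, plates incubated ≥48 hr at 37 °C, then CellTiter-Glo added for 30 min at room temperature before luminescence reading. Line: DT40 Tdp1-/- complemented with hTDP1; camptothecin omitted.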
HT1080 IDH1KD tx: HT-1080 IDH1 knockdown cell toxicity (counter line); HT-1080 IDH1 knockdown viability, ATP luminescence, 48 h; Potency, µM (series often up to 46.1 µM), for inactives: at the highest dose activity, negative = toxicity, hits mostly cytotoxic; hit rate 2% among 360,000; AID 686971;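 further: potency means the concentration at half of the fitted maximal effect; 0% = DMSO wells and -100% = cell-free medium wells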
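Viability of IDH1-knockdown HT-1080 fibrosarcoma cells was assessed by CellTiter-Glo after 48 h at 37 °C with titrated compound; concentration-effect curves were classified by fit quality and response size.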
* hit, by the source's call; ? = inconclusive; · = no result shown; ! = repeats disagree; [ ] = remark or other dose. Only a selection was taken, and hits are over-represented in it overall. Unless noted, the call rests on the fitted dose curve; in most records, active means well fitted curve in the direction sought with a large enough effect; inconclusive means small, poorly fitted or top-dose-only effect, or another doubt; inactive means no such curve, though single readings can be large; an effect the other way counts as inactive or inconclusive. Unless noted, on the % scale 0 is the no-effect control and ±100 the full control effect.

SMILES	DT40 TDP1 CPT	IL1B secr inh	HT1080-NT tox	12-LOX inh	TDP1 cell noCPT	HT1080 IDH1KD tx
CC(C)C(=O)N1CCN(C(=O)c2cn(C)c3ccccc23)CC1	·	·	·	-1%	·	·
COc1ccc(/C=C/C(=O)NC(=S)NNC(=O)c2cccs2)cc1	6.5µM*	64	?	-12%	4.6µM*	?
Cc1cccc(C)c1-n1nnnc1C(c1cccs1)N1CCN(C/C=C/c2ccccc2)CC1 (stereo not drawn)	?	-15	?	?	?	?
CC(=O)N1CCc2c(sc3c2c(=O)n(CCc2ccccc2)c(=O)n3Cc2ccc(Cl)cc2)C1	?	·	·	-6%	?	·
COc1ccc(C(C)=O)cc1CSC(=N)N	?	-9	0%	0%	-26%	1%
Cc1ccc(F)cc1NC(=O)/C=C/c1ccc(S(=O)(=O)N2CCOCC2)cc1	?	-24	11%	-6%	?	7%
CN(C)S(=O)(=O)c1cccc2c1C(=O)c1ccccc1C2=O	8%	33	-1%	-16%	15%	-9%
COc1ccc(C(=O)N2CCCOCCNC(=O)[C@@H]3CCCC[C@@H]32)cc1F	·	·	·	39%	·	·
Cc1ccccc1NC(=O)Cn1c(=O)n(Cc2ccc3c(c2)OCO3)c(=O)c2ccc(C(=O)NC3CCCCC3)cc21	5.8µM*	·	·	-16%	7.3µM*	·
O=C(Nc1ccc(F)c(Cl)c1)c1cc(C2CCCN(S(=O)(=O)c3ccccc3)C2)on1 (stereo not drawn)	?	-15	-24%	?	?	?
Cc1ccc(-c2c[n+](CC(=O)Nc3c(C)cccc3C)c3n2CCC3)cc1	?	-64*	-6%	80%	?	-7%
CCOC1=C2[C@@H](CN(S(=O)(=O)c3ccc(C)cc3)[C@H]2c2ccccc2Cl)[C@H]2C(=O)N(C)C(=O)[C@H]2C1	26µM*	0	0%	-2%	16µM*	5%
O=c1[nH]c(=O)n([C@H]2C[C@@H](O)[C@@H](CO)O2)cc1F	5µM*	·	·	-11%[57.4 µM]	1.6µM*	·
Clc1cc(Br)ccc1OCCCn1ccnc1	9%	?	6%	?	?	-1%
COc1ccc(CCN2C(=O)c3[nH]nc(-c4ccccc4O)c3C2c2ccccc2)cc1 (stereo not drawn)	5.2µM*	·	·	2%	5.8µM*	·
CCCn1c(C)cnc1CC1CCCN(C(=O)c2ccncc2)C1 (stereo not drawn)	·	·	·	4%	·	·
Cn1c(O)c(/C=N/NC(=O)c2cc3ccccc3cc2O)c2ccccc21	16µM*	83	16µM*	0%	15µM*	?
COC(=O)[C@@]12CCCCN1[C@H](c1ccc(-c3cc(C(C)=O)cs3)c(OC)c1)[C@H]1C(=O)N(C)C(=O)[C@H]12	4.1µM*	5	15%	-1%	2.9µM*	7%
O=C(Nc1ccc(CN2CCS(=O)(=O)CC2)cc1)c1ccc(C(F)(F)F)cc1	?	-20	?	5%	21µM*	-25%
OCCNc1ncnc2c1ncn2[C@H]1CN(Cc2ccc(Cl)cc2)C[C@@H](CO)O1	-29%	5	8%	-15%	?	11%
Cc1ccc(S(=O)(=O)N2CCN(Cc3nc4ccc(C)cc4o3)CC2)cc1	-26%	·	·	-19%	?	·
N#Cc1ccc(NC(=O)COC(=O)C2Cc3ccccc3CN2C(=O)c2ccccc2)cc1 (stereo not drawn)	9.2µM*	-8	-16%	-7%	16µM*	1%
CC(=O)c1c(C)[nH]c(C(=O)OCC(=O)N2CCc3ccccc3C2)c1C	23µM*	59	-4%	-27%	16µM*	-4%
COc1cccc(CN2CCCC(O)(CN3CCCCC3)C2=O)c1 (stereo not drawn)	·	·	·	7%	·	·
O=C(NC(c1ccc(-c2ccccc2)cc1)c1cnccn1)C1CCN(Cc2ccc(Oc3ccccc3)cc2)CC1 (stereo not drawn)	?	-52*	13µM*	?	?	?
SMILES	DT40 TDP1 CPT	IL1B secr inh	HT1080-NT tox	12-LOX inh	TDP1 cell noCPT	HT1080 IDH1KD tx
CCCCNC(=O)C12CC3CC(CC(C3)C1)C2	·	·	·	19%	·	·
O=C(CCC1CCCCC1)NCCN1C2=NC[C@@H](Cc3ccccc3)N2C[C@H]1Cc1ccc(O)cc1	16µM*	0	-18%	-26%	16µM*	-16%
O=Cc1s/c(=N\S(=O)(=O)c2ccccc2)n(CCCCl)c1Cl	0.52µM*	-102*	7.3µM*	?	0.73µM*	7.3µM*
COc1ccc(-c2nc(CCl)cs2)cc1OC	4.6µM*	1	2%	-125%	12µM*	0%
COc1cc(C(=O)Nc2ccc(Br)cc2C(=O)c2cc(OC)c(OC)c(OC)c2)cc(OC)c1OC	13µM*	29	?	21%	3.7µM*	?
CCC1CCC(C(=O)Nc2ccc(Br)c(C)c2)CC1 (stereo not drawn)	·	·	·	-6%	·	·
COC(=O)c1cc(Br)cc(Br)c1O	·	·	·	-12%	·	·
O=C(Nc1nc2ccccc2s1)C1CCN(C(=O)c2ccco2)CC1	?	?	?	?	15µM*	-2%
C=C(CC)C(=O)c1ccc(OCC(=O)O)c(Cl)c1Cl	17µM*	-94*	18µM*	12%	18µM*	23µM*
COc1ccccc1NC(=O)c1c(-n2cnnn2)sc(C)c1C	·	·	·	36%	·	·
